Screening results from PubChem.
Most compounds without a hit are left out; they make up all but 1.6% or so of the library.
Rev-erbA mod: modulates human Rev-erb alpha binding to DNA; P20393; Rev-erbα–FITC-DNA binding, fluorescence polarization, 90 min; activity, % at 10 µM; 0.79% of 370,000 active;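 active = activity above about 14%, limit read from the data; passing the limit was not always enough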;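 also: 0% = DMSO wells with 35 nM protein and 100% = DMSO wells with 750 nM protein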
PG9 binder: PG9 antibody binding by small molecule | TR-FRET gp120-PG9 antibody binding | inhibition, % at 6.7 µM | 0.43% of 360,000 active; in the data active = inhibition above about 8.5%
GC-A act: GC-A (human) enzyme activation. activation, % at 10 µM. HEK293 GC-A cells, cGMP TR-FRET, EC30 ANP; 0% at EC30 ANP, 100% saturating ANP. 0.14% of 370,000 active. AID 1671463. P16066; in the data active = activation above about 40%
Target sequence (P16066 whole entry, looked up): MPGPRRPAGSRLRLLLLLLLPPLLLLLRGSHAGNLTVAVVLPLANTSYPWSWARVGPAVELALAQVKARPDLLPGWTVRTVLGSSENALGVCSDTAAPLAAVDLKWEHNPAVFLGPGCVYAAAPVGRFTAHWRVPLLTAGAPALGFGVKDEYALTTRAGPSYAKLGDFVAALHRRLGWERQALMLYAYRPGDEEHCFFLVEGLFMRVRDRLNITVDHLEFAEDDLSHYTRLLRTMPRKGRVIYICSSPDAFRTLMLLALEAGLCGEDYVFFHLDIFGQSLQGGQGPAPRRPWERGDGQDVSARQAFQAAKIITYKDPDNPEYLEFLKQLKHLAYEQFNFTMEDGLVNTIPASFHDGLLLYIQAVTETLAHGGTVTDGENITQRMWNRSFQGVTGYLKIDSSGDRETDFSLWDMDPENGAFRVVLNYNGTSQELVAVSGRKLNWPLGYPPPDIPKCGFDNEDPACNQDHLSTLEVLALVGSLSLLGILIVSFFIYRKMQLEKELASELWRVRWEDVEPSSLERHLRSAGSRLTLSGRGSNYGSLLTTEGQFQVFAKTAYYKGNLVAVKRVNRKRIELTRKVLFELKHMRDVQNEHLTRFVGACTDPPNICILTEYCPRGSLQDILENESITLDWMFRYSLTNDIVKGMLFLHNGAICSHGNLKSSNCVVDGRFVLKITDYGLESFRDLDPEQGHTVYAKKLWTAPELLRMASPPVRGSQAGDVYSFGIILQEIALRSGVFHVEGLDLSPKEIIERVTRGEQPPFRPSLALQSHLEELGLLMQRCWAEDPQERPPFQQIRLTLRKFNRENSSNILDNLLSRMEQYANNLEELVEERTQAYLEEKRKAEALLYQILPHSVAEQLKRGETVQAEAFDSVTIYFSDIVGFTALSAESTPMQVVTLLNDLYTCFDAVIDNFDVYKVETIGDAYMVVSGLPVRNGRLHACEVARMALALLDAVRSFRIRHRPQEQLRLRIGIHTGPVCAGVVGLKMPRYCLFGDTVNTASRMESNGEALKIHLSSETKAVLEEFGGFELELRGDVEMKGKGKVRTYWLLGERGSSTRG
V-ATPase pH: regulators of yeast V-ATPase proton transport; S. cerevisiae, pHLuorin cytosolic pH fluorescence; response, % at 10 µM; 0.37% of 350,000 active; AID 504577; in the data active = response mostly above about 7.3%, no sharp cut-off; inactive = mostly below about 5.4%; also: actives read high
GC-B act: GC-B (human) receptor activation; P20594; HEK293-GC-B cells, CNP EC30, cGMP TR-FRET; 0% at EC30 CNP, 100% saturating CNP; activation, % at 10 µM; 0.11% of 370,000 active;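 active = activation at 10 µM reaching about 35% in either raw or pattern-adjusted values, limit read from the data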
PG9 binder conf: confirmation of small molecules binding HIV-1 gp120 antibody PG9 | shares compounds with PG9 binder | TR-FRET PG9 antibody binding, biochemical | inhibition, % at 6.7 µM | 90% of 1,500 active | AID 651571; in the data active = inhibition above about 9%
PGV04 counter: counter-screen for PG9 binders: binding control antibody PGV04 | shares compounds with PG9 binder | TR-FRET PGV04 antibody-gp120 binding, biochemical | inhibition, % at 6.7 µM | 95% of 1,500 active; in the data active = inhibition above about 9.5%
PG9 binder DR: PG9 antibody binding, dose response. shares compounds with PG9 binder. TR-FRET PG9 antibody-gp120 binding inhibition. IC50, µM. 95 tested, under 10 active. AID 651848; in the data active = IC50 below about 10 µM
PGV04 binding DR: counter-screen for PG9 binders: binding to control antibody PGV04 | shares compounds with PG9 binder | TR-FRET binding to control antibody PGV04 | IC50, µM | 20% of 95 active | AID 651937
PG126 binding DR: PG126 binding, dose response counter-screen; TR-FRET binding to antibody PG126, counterscreen; shares compounds with PG9 binder; 20% of 95 active; IC50, µM; AID 651939
NR1D1 mod conf: confirmation of modulators of human Rev-erb alpha DNA binding | shares compounds with Rev-erbA mod | activation, % at 25 µM | Rev-erb alpha FITC-DNA binding, fluorescence polarization, 90 min | AID 1259319 | 61% of 3,000 active;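 active = activation at or above a set limit, or at least 3 SD above the negative control mean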;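 also: 0% = 35 nM protein with DMSO and 100% = 750 nM protein high control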
RORg DNA counter: affects RORgamma DNA binding in a Rev-erb alpha counter-screen; shares compounds with Rev-erbA mod; purified RORgamma protein-FITC-DNA binding, fluorescence polarization; IC50, µM; 8% of 910 active; AID 1259320;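 active = Compounds whose fitted half-maximal concentration for disrupting protein-DNA binding is below 10 micromolar; the record names Rev-erb in its text, so the target is in doubt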
Starred values were filed as active, the others as inactive; i = inactive; . = no result shown. Rule as the data show it, unless noted: active = IC50 below about 9 µM; inactive = the rest.

SMILES	Rev-erbA mod	PG9 binder	GC-A act	V-ATPase pH	GC-B act	PG9 binder conf	PGV04 counter	NR1D1 mod conf	others
CCOC(=O)c1c(NC(=O)COC(=O)CCOc2ccccc2C)sc(C(=O)NC)c1C	71.8*	30.5*	0.8	-1.8	4.3	48.4*	56.6*	45.9*	RORg DNA counter=>40
Cc1cccc2cc(C#N)c(SCC(=O)Nc3ccccc3N3CCOCC3)nc12	48.3*	16.6*	-21.0	-0.3	-14.8	16.7*	39.4*	44.0*	RORg DNA counter=>40
c1ccc2nc(-c3ccc(N4CCOCC4)cc3)ccc2c1	90.4*	38.7*	12.4	4.5	14.4	44.8*	41.7*	63.6*	PG9 binder DR=>67;PGV04 binding DR=3.66*;PG126 binding DR=4.17*;RORg DNA counter=>40
CCCC1CCC2(CCCN2CCOC(=S)Nc2ccccc2)CC1 (stereo unspecified)	2.3	.	0.5	.	-6.3	.	.	.
CCOC(=O)C1CCCN(C2=NC(=O)/C(=C/c3ccc(OC)cc3)S2)C1 (stereo unspecified)	-6.1	-3.8	-2.1	0.3	-3.7	.	.	.
COc1ccc(C(=O)Nc2scc(-c3ccc(Cl)cc3Cl)c2C(N)=O)cc1	62.0*	9.8*	-5.1	2.3	-8.5	6.8	19.0*	55.6*	RORg DNA counter=>40
CCCCCc1ccc(NC(=O)O[C@@H]2CC[C@@]34CCCN3C(=O)CCC[C@H]4C2)cc1	0.2	.	-7.3	.	-2.5	.	.	.
Cc1ccc(C(=O)N(Cc2ccco2)c2c(N)n(Cc3ccccc3)c(=O)[nH]c2=O)cc1	0.6	0.0	2.4	.	2.0	.	.	.
Cn1c2ccccc2c(=O)c2c(=O)n(Cc3ccccc3)c(-c3ccc(F)cc3)nc21	28.5*	21.3*	-1.4	-8.3	-3.7	28.2*	39.3*	30.1*
COc1ccc(N2CCN(CCCNC(=O)CCc3cccc(F)c3)CC2)cc1	-3.6	.	3.4	.	3.6	.	.	.
CC(CC(=O)Nc1ccc2c(c1)c(=O)n(C)n2-c1ccc2ccccc2c1)C(F)(F)F (stereo unspecified)	20.5*	24.2*	21.4	.	29.7	17.3*	24.3*	22.1*
COC(=O)c1ccc(NC(=O)c2ccc3nc(C)sc3c2)cc1	38.8*	28.8*	2.7	1.3	-1.7	31.6*	49.1*	17.8*
CCOC(=O)c1cnc2cc(-c3ccc(Br)cc3)nn2c1C	17.9*	9.4*	0.8	-1.5	-4.6	6.5	6.9	10.2
COc1ccc(C(=O)Cn2cnc3ccc(Cl)cc3c2=O)cc1F	32.9*	20.9*	-13.6	0.1	-3.7	35.6*	48.0*	31.9*	RORg DNA counter=i
CCc1nc(Nc2cc(OC)ccc2OC)c2oc3ccccc3c2n1	22.1*	13.4*	-7.0	-4.3	12.1	20.0*	25.2*	12.1
O=C(NCc1ccccc1Cl)C1CCC(CNS(=O)(=O)c2cccc3cccnc23)CC1 (stereo unspecified)	9.0	.	0.3	.	-2.1	.	.	.
Cc1ccc2cc(C#N)c(SCC(=O)NNC(=O)Cc3ccccc3)nc2c1	52.3*	20.0*	35.0	-3.6	-16.1	38.3*	41.3*	43.8*	RORg DNA counter=>40
CCC12CN(C(=O)c3ccc([N+](=O)[O-])cc3)CC(CC)(CN(C(=O)c3ccc([N+](=O)[O-])cc3)C1)C2=O	-1.8	-0.5	0.4	0.3	-3.1	.	.	.
COc1ccc(S[C@]2(C(=O)N3CCN(c4ncccn4)CC3)CC(=O)N(C(=O)Nc3ccc(C)c(Cl)c3)[C@@H]2c2ccc(OC)cc2)cc1	0.3	.	3.4	.	2.2	.	.	.
Cc1cccc(-c2nc3sc(C)cc3c(=O)o2)c1	0.2	-0.8	-2.1	-2.5	-8.2	.	.	.
N#Cc1c(-c2cccs2)cc(-c2cccs2)[nH]c1=O	3.9	6.4	9.5	-63.3	-9.8	.	.	.
Cc1nc2sc(C(=O)OCC(=O)N3c4ccccc4CC3C)c(C)c2c(=O)[nH]1 (stereo unspecified)	19.5*	9.9*	5.5	-4.9	0.6	20.6*	26.1*	14.1
CCOc1ccccc1CNC(=O)C1CCN(c2nnc(C)c3c(C)n(-c4ccc(C)cc4)nc23)CC1	44.1*	9.3*	-1.9	-0.7	1.6	12.4*	33.1*	33.8*	RORg DNA counter=>40
COc1ccc(-n2c(COc3ccc(C)cc3)nnc2SCC(=O)Nc2ccc(S(=O)(=O)Nc3cc(C)nc(C)n3)cc2)cc1	0.3	.	3.1	.	10.4	.	.	.
S=c1[nH]cc(-c2ccc(Cl)cc2)n1Cc1ccccc1	26.2*	16.4*	-8.9	2.5	-8.2	16.6*	21.4*	12.8
SMILES	Rev-erbA mod	PG9 binder	GC-A act	V-ATPase pH	GC-B act	PG9 binder conf	PGV04 counter	NR1D1 mod conf	others
CCOc1ccc(OCCSc2nc3ccccc3c(=O)[nH]2)cc1	26.2*	38.6*	-1.1	3.4	-4.5	37.3*	51.7*	10.8
Cc1ccc(C=C2C=C(c3ccccc3)OC2=O)cc1	-5.8	0.2	-0.1	4.0	1.4	.	.	.
CC(=O)Nc1ccc(S(=O)(=O)Nc2ccc(Cl)nn2)cc1	-4.7	0.0	4.9	-1.9	0.3	.	.	.
CC(=O)Nc1sc(C)c(C)c1C(=O)OCC(=O)NCc1ccc(F)cc1	17.1*	9.3*	4.1	-6.1	1.4	13.2*	19.3*	15.5*
COc1ccc2c(c1)c1ccccc1n2C	-5.4	-0.8	-1.0	-6.9	0.3	.	.	.
CC(c1c[nH]c2ccccc12)c1c[nH]c2ccc(Br)cc12 (stereo unspecified)	-3.5	.	-6.6	.	-9.4	.	.	.
COc1ccccc1N1C(=O)c2cccc3c(C(=O)O)ccc(c23)C1=O	-2.2	1.1	1.0	-0.6	0.7	.	.	.
Nn1c(SCC(=O)Nc2nccs2)nnc1-c1cc(-c2ccc(Cl)cc2)n[nH]1	4.2	.	3.2	.	-11.9	.	.	.
CC(C)(C)N1Cc2nnn(Cc3ccccc3)c2-c2ccccc2S1(=O)=O	0.6	.	-4.1	.	1.6	.	.	.
O=C(c1ccoc1)N1CCN(c2cc(-c3ccco3)nc3cc(-c4ccco4)nn23)CC1	-20.8	.	-3.3	.	-12.3	.	.	.
CN(C)[C@H]1CCN(c2ccc3c(c2)O[C@H]2CCN(C2)S3(=O)=O)C1	-5.0	.	2.2	.	1.1	.	.	.
